TEAD-YAP block = TEAD-YAP interaction inhibition. inhibition, % at 9.12 µM. HEK-TIYL cells, TEAD-Gal4/YAP UAS-luciferase luminescence. 1.4% of 640,000 active. AID 1259422; in the data active = inhibition above about 32%;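 note: 0% = median of test compound wells and 100% = reference inhibitor wells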
GPR151 activ = activators of human GPR151. Q8TDV0. PathHunter beta-arrestin GPR151 cells, luminescence. activation, % at 11.2 µM. 1% of 650,000 active. AID 1508602; in the data active = activation above about 4.9%;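 note: 0% = median of compound wells and 100% = cells with positive control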
Target sequence (Q8TDV0 whole entry, looked up): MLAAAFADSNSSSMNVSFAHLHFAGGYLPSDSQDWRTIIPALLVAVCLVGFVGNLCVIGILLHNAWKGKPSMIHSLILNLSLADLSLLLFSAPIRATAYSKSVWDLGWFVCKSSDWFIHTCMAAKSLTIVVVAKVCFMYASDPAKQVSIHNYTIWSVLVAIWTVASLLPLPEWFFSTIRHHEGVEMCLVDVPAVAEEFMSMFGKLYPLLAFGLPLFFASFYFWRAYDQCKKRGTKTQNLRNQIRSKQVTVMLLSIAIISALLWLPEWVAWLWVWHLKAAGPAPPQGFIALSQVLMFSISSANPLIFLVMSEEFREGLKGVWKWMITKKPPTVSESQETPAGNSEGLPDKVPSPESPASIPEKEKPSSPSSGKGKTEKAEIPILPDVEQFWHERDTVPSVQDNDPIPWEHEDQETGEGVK
FBW7 act = activators of human E3 ligase FBW7. 0.13% of 650,000 active. normalized activity (activation), % at 26.1 µM. AlphaScreen FBW7–phospho-cyclin E peptide binding, activator screen. Q969H0; in the data active = normalized activity above about 1.9%;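 note: purified mutant Fbw7 with reduced substrate affinity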
MITF primary = inhibitors of human MITF; 0.91% of 650,000 active; AlphaScreen MITF homodimerization, bead proximity signal; inhibition, % at 2.6 µM; O75030; in the data active = inhibition above about 50%;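 note: 0% = vehicle wells with protein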
MITF confirm = confirmation of human MITF inhibitors; shares compounds with MITF primary; 16% of 4,700 active; inhibition, % at 2.6 µM; AlphaScreen MITF homodimerization, biotin/His-MITF beads; AID 1259372;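 active = inhibition above a cutoff derived from the DMSO control wells, cut at about 28% in these data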;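 note: 0% = MITF dimer wells with DMSO only; inhibitors lower the bead chemiluminescence by keeping MITF from dimerizing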
AlphaScreen DR = counter-screen: compounds optically interfering with AlphaScreen; shares compounds with MITF primary; AlphaScreen optical interference counterscreen, cell-free; IC50, µM; 6% of 480 active; AID 1259373; call rule not given here
AS interf ctr = optically interferes with AlphaScreen signal; shares compounds with MITF primary; LysRS AlphaScreen counterscreen, signal interference, triplicate; inhibition, % at 2.6 µM; 7.6% of 4,700 active;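 active = inhibition above a cutoff derived from the DMSO control wells, cut at about 30% in these data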
* = called active by the depositor; . = no result shown. Hits are enriched below; roughly 3.5% of the tested compounds scored in any of these assays.

SMILES	TEAD-YAP block	GPR151 activ	FBW7 act	MITF primary	MITF confirm	AS interf ctr	others
Cc1ccc(CN2CCN(C/C=C/C(C)C)CC2CCO)o1 (stereo unspecified)	-3	-1	0	3	.	.
COC(=O)c1ccccc1NC(=O)NNC(=O)c1cc2ccccc2cc1O	1	2	0	8	.	.
CCCS(=O)(=O)N1CCN(Cc2cc(Br)ccc2OC)CC1	18	-1	0	54*	8	16
O=C(CN1CCCN(CC(=O)NCc2ccccc2)CC1)NCc1ccccc1	-9	0	0	93*	4	-2
CCN(CCN(C)C)Cc1cccc(Cl)c1Cl	4	-1	0	75*	-4	0
COc1cc(C(=O)N2CCN(Cc3cccc(F)c3)CC2)cc(OC)c1OC	-3	-1	0	54*	7	2
CSc1nc2sc3c(c2c(=O)n1Cc1ccccc1)CCc1ccccc1-3	-17	-1	0	2	.	.
O=C(CN1CCSCC1)N/N=C/c1cccnc1	-7	-1	0	51*	-5	1
COc1ccccc1C(=O)N1CCN(Cc2ccccc2[N+](=O)[O-])CC1	2	-1	0	0	.	.
C=CCc1cc(OC)ccc1OCCCCn1cncn1	5	-1	0	76*	-20	0
CCC(=O)c1ccccc1OCCCCN1CCN(CC)CC1	8	4	0	60*	18	13
Cc1ccc(-c2noc(CCC(=O)N3CCCCC3C)n2)cc1 (stereo unspecified)	-10	1	0	1	.	.
CC1CCN(CC(=O)Nc2ccc(Br)cc2)CC1	-25	1	0	-3	.	.
Fc1ccc(CN2CCN(C3CCC(c4ccccc4)CC3)CC2)cc1 (stereo unspecified)	-1	1	0	66*	1	9
O=C1N[C@@H](CO)C(=O)N2CCN(C(=O)c3ccc(C(F)(F)F)cc3)C[C@H]12	-3	0	0	-13	.	.
COc1cc(OC)c(OC)cc1CN1CCN(Cc2ccccc2C(F)(F)F)CC1	-8	-1	0	76*	4	8
CC(=O)c1ccc(NC(=O)Nc2ccc(S(=O)(=O)N3CCCC3)cc2)cc1	17	-1	0	9	.	.
COc1cc(CN2CCC(N3CCCC3)CC2)cc(OC)c1OC	3	0	0	58*	-6	-6
Cc1cc(N2CCN(c3ccccc3)CC2)nc(NCc2ccccc2)n1	12	0	0	3	.	.
CCN1/C(=C/c2cc[n+](C)cc2)C=Cc2cc(OC)ccc21	8	0	0	5	.	.
COc1cccc(CN2CCN(Cc3cc(OC)c(OC)c(OC)c3)CC2)c1OC	4	-1	0	62*	-12	-2
CC(C)(C)NCC(=O)Nc1c2c(nc3c1CCC3)CCC2	-1	1	0	-2	.	.
O=C(CSc1nccn1-c1ccc(Cl)cc1)NCc1ccco1	9	0	0	1	.	.
COc1ccc(C(=O)N2CCN(C3CCCC(C)C3)CC2)cc1 (stereo unspecified)	7	1	0	52*	4	11
CCOc1ccc(-c2cn3c(CC(=O)N4CCN(c5ccccc5)CC4)csc3n2)cc1	0	1	0	55*	4	6
SMILES	TEAD-YAP block	GPR151 activ	FBW7 act	MITF primary	MITF confirm	AS interf ctr	others
CC(=O)Oc1ccc(C2Nc3c(C(=O)O)ccc([N+](=O)[O-])c3C3C=CCC32)cc1 (stereo unspecified)	-2	-1	-1	19	.	.
COc1ccccc1C1=NOC(C(=O)NCc2ccccn2)C1 (stereo unspecified)	-5	0	0	-1	.	.
CC(C)(C)C1CCc2c(sc3nc(SCC(N)=O)[nH]c(=O)c23)C1 (stereo unspecified)	-16	1	0	-3	.	.
COc1cccc(NC(=O)CN2CCN(CC(=O)Nc3ccc(Cl)cc3)CC2)c1	-2	0	0	-5	.	.
O=C(Cc1cccc(F)c1)N1CCC(O)(c2ccccn2)CC1	0	0	0	-4	.	.
CN1CCN(CCS(=O)(=O)OCC(F)(F)C(F)F)CC1	0	2	0	77*	11	-3
COc1ccc(-c2csc(N)n2)c(F)c1	-33	0	0	0	.	.
CCOc1ccccc1CN(CCc1ccc2c(c1)OCO2)Cc1ccccn1	-8	-2	0	84*	4	24
CCOc1cc(NC(=O)c2ccccn2)c(OCC)cc1NC(C)=O	6	0	0	60*	52*	76*
